Measured values taken from PubChem BioAssay AID686978 (National Center for Advancing Translational Sciences (NCATS), 2013).
About 64,000 (15%) of roughly 420,000 compounds were called active. Roughly 27% stayed inconclusive and do not appear here. Calls come from the whole dose curve; as a rule, active = well fitted inhibition curve with a large enough effect; inconclusive = small, poorly fitted or top-dose-only effect; inactive = flat fitted curve, though single readings scatter. Not all results are given here.

Test: qHTS for Inhibitors of human tyrosyl-DNA phosphodiesterase 1 (TDP1): qHTS in cells in absence of CPT; note: nearly all actives have a fitted effect of over 55% in size
Settings: DT40 Tdp1-/- hTDP1 cells, no CPT, ATP luminescence, 48 h; activity change, negative = growth inhibition: at 46.2 µM (top of the series)
Outline: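 Growth kinetics read by CellTiter-Glo luminescence after ≥48 hr at 37 °C. Cells: DT40 Tdp1-/- stably carrying human TDP1, 400 per well, compound exposure in the absence of CPT (DMSO vehicle).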
% is set by controls: 0 for no effect and ±100 for the full control effect; potency is the fitted concentration of half-maximal effect.

SMILES | activity change, negative = growth inhibition | Potency
Cc1ccc(OCCCC(=O)N2CCOCC2)c(C)c1 | -20% (inactive) | –
CCOc1cc(N2CCOCC2)c(OCC)cc1NC(=O)c1ccc(C)s1 | – | 2.06 µM (active)
CCC(=O)Nc1ccc2nn(-c3ccc(F)cc3)nc2c1 | -27.6% (inactive) | –
CN1C(=O)/C(=C/c2ccco2)SC1=Nc1cccc(C(=O)O)c1 | -0.247% (inactive) | –
Cn1c(=O)[nH]c(=O)c2c1[nH]c(=S)n2Cc1ccccc1 | 26.7% (inactive) | –
CCSC1=NCCN1S(=O)(=O)c1ccc(F)cc1 | -3.64% (inactive) | –
O=C(Nc1ccon1)c1nc[nH]c1C(=O)NCc1ccccc1 | -23.3% (inactive) | –
COc1ccc(Cl)cc1NC(=O)COc1ccc2c(c1)OCO2 | -1.31% (inactive) | –
Cc1ccc(C)c(Cn2nnc3c(=O)[nH]c(C(=O)Nc4ccc(F)cc4)nc32)c1 | – | 16.4 µM (active)
CCOc1ccc(CNC(=O)Cn2cc3c(n2)-c2c(oc(C(=O)N4CCCC4)c2C)CC3)cc1 | – | 20.6 µM (active)
Cc1sc2nc(SCCO)n(-c3ccccc3)c(=O)c2c1C | – | 13 µM (active)
CCOc1ncccc1C(=O)Nc1ccc(S(=O)(=O)Nc2nc(C)cc(C)n2)cc1 | -3.56% (inactive) | –
C/C(Nc1ccc2oc(=O)ccc2c1)=C1/C(=O)CC2[C@@H]1C2(C)C (stereo partly specified) | -12.6% [at 9.04 µM] (inactive) | –
O=C1OC(C(=O)Nc2cccc(Br)c2)Cc2ccccc21 (stereo unspecified) | 1.96% (inactive) | –
COc1ccccc1C(=O)Nc1ccnn1C1CCN(Cc2cnn(C)c2)CC1 | -3.57% (inactive) | –
COc1ccc(CCNc2cc(N3CCN(C(=O)c4ccccc4OC)CC3)ccc2[N+](=O)[O-])cc1OC | – | 9.2 µM (active)
COC(=O)[C@]1(Cc2ccccc2)N[C@H](CN(C)S(=O)(=O)c2ccc(OC(F)(F)F)cc2)[C@@H]2C(=O)N(C)C(=O)[C@@H]21 | – | 23.1 µM (active)
O=C(NCCC1=CCCCC1)c1ccc(-n2cncn2)cc1 | 10.9% (inactive) | –
Cn1c(C(=O)OC(C(=O)NC2CCCCC2)c2ccccn2)cc2sccc21 (stereo unspecified) | -19.1% (inactive) | –

SMILES | activity change, negative = growth inhibition | Potency
CCOC(=O)N1CCC(NC(=O)C(C)n2c3ccccc3c3cnn(C)c(=O)c32)CC1 (stereo unspecified) | -19% (inactive) | –
CN(CC(=O)Nc1ccc(N2CCOCC2)cc1)CC(=O)Nc1ccccc1[N+](=O)[O-] | -5.19% (inactive) | –
CCOC(=O)C1CCN(C(=O)/C=C/c2cc(OC)c(OC)c(OC)c2)CC1 | -24.2% (inactive) | –
CCOc1ccc(NC(=O)CN(C)C(=O)CSc2ccccc2)cc1OCC | -10% (inactive) | –
COC(=O)C(Cc1c[nH]c2ccccc12)NC(=O)CCNC(=O)c1ccco1 (stereo unspecified) | -2.46% (inactive) | –
CCOc1ccc(NC(=O)Cn2c(C)ccc(C#N)c2=O)cc1 | 0.582% (inactive) | –
Cc1ccc(SCC(=O)N2CCN(c3ccc(F)cc3)CC2)cc1 | -28% (inactive) | –
CC(=O)c1ccccc1OCc1ccc(C(=O)c2ccccc2)cc1 | – | 16.4 µM (active)
COc1ccccc1NC(=O)Cn1cnc2ccc(S(=O)(=O)N3CCC(C)CC3)cc2c1=O | – | 23.1 µM (active)
OC(c1ccccc1)(c1ccccc1)C1CCN(CCCOc2ccccc2)CC1 | – | 16.4 µM (active)
COC(=O)c1ccccc1C(=O)NCc1nc(N2CCCC2)c2cccc(C)c2n1 | – | inactive
COc1ccc(CCNC(=O)CSc2nnc(CNC(=O)c3cccs3)o2)cc1OC | -2.7% (inactive) | –
COc1ccc(C(CC(=O)c2ccccc2)S(=O)(=O)c2ccccc2)cc1 (stereo unspecified) | – | 18.4 µM (active)
COc1ccccc1C(=O)N/C(=C/c1ccc2c(c1)OCO2)C(=O)Nc1cccc(C(=O)O)c1 | -8.86% (inactive) | –
CC(=O)Oc1ccc(OC(C)=O)c2c1C1C=CC2CC1 | – | 16.4 µM (active)
CC1(C(=O)OCC(=O)Nc2ncc(Cl)cc2Cl)CC1(Cl)Cl (stereo unspecified) | -4.44% (inactive) | –
N#Cc1ccc(-c2ccc3nccn3c2)cc1 | -7.83% (inactive) | –
COc1cc(OC)cc(C(=O)Nc2ccc(S(=O)(=O)Nc3cc(C)on3)cc2)c1 | -10.8% (inactive) | –
COc1ccc(CN(CC(=O)NC2CCCC2)C(=O)CCC(=O)Nc2cc(C)on2)cc1 | -10.2% (inactive) | –

SMILES | activity change, negative = growth inhibition | Potency
CCCC(C(=O)NC1CCCC1)N(C(=O)Cn1nnc(-c2ccc(C)o2)n1)c1cccc(O)c1 (stereo unspecified) | -11.8% (inactive) | –
COc1ccccc1C(=O)NCC(=O)OCC(=O)Nc1nnc(-c2ccccc2)o1 | 0.346% (inactive) | –
COc1ccnc2c1c(=O)n(Cc1cccc(F)c1)c(=O)n2C | -26.1% (inactive) | –
CC(=O)c1sc(N2C(=O)c3oc4ccccc4c(=O)c3C2c2ccc(C)cc2)nc1C (stereo unspecified) | 1.93% (inactive) | –
C=CCNC(=O)c1ccc2nc(-c3ccco3)c(-c3ccco3)nc2c1 | – | 11.2 µM (active)
COc1ccc(N2CCN(C(=O)CN3C(=O)COc4ccccc43)CC2)cc1 | -18.9% (inactive) | –
Cc1cccc(C(=O)NCC(=O)OCC(=O)N(C)CC(=O)Nc2ccccc2Cl)c1 | -9.68% (inactive) | –
O=S(=O)(/N=C(/Nc1ccccn1)c1ccccc1)c1ccc(Cl)cc1 | -4.59% (inactive) | –
C=CC[C@H](CC(=O)N(CCO)Cc1ccccc1)C(=O)N[C@@H](COC(=O)[C@@H](CC=C)Cc1ccc(F)cc1)Cc1ccccc1 | – | 20.6 µM (active)
Cc1ccc(OC(=O)CSc2nnc(-c3cccs3)o2)cc1 | 2.81% (inactive) | –
Cc1cccc(NC(=O)CSc2nc3c(oc4ccccc43)c(=O)n2-c2ccc(F)cc2)c1 | -29.1% (inactive) | –
Cc1cc(C)c(NC(=O)CSc2nc3ccncc3[nH]2)c(C)c1 | – | inactive
O=S(=O)(c1cccc(Cn2nnc(-c3ccc(F)cc3)n2)c1)N1CCOCC1 | – | 20.6 µM (active)
CCOC(=O)COc1cc(OCC(=O)OCC)c2c(=O)cc(-c3ccccc3)oc2c1 | -24.5% (inactive) | –
CC(=O)NC(C)(C)C1CC=C(C)/C(=N\O)C1 (stereo unspecified) | 7.54% (inactive) | –
Cc1ccc(CNC(=O)CCNC(=O)Cn2ccc3ccccc3c2=O)cc1 | -6.74% (inactive) | –
Cc1ccc(NC(=O)Nc2nnc(-c3ccncc3)s2)cc1 | – | 11.6 µM (active)
O=C(CCC(=O)N/N=C/c1ccc(Br)o1)N/N=C/c1ccc(Br)o1 | 1.16% (inactive) | –
